The panel holds about 83,000 compounds, 20% with a hit somewhere; the sample as a whole holds those more often.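 96-well plates, one dose, 48 hours. Percent growth reported; active if below 10.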 The source made the active and inactive calls.
Columns and labels:
Test in all cases: NCI-60 one-dose screen, 48 h (100 = growth as untreated, 0 = no growth, -100 = all killed)
Details in all cases: 10 µM unless noted
RPMI-8226 leukemia = tested on: RPMI-8226 leukemia
OVCAR-8 ovarian = tested on: OVCAR-8 ovarian
OVCAR-5 ovarian = tested on: OVCAR-5 ovarian
OVCAR-4 ovarian = tested on: OVCAR-4 ovarian
SK-OV-3 ovarian = tested on: SK-OV-3 ovarian
IGROV1 ovarian = tested on: IGROV1 ovarian
OVCAR-3 ovarian = tested on: OVCAR-3 ovarian
HS 578T breast = tested on: HS 578T breast
NCI/ADR-RES ovarian = tested on: NCI/ADR-RES ovarian

Measured: growth

COc1cc(/C=C\c2cc(OC)c(OC)c(OC)c2)cc(NC(=O)/C=C/c2cc(OC)c(OC)c(OC)c2)c1OC
inactive: RPMI-8226 leukemia 45% | OVCAR-8 ovarian 56.6% | OVCAR-5 ovarian 77.3% | OVCAR-4 ovarian 61% | SK-OV-3 ovarian 50.8% | IGROV1 ovarian 52.8% | OVCAR-3 ovarian 51.1% | HS 578T breast 68.6% | NCI/ADR-RES ovarian 17.8%

N#Cc1c(-c2cccc([N+](=O)[O-])c2)nc(SCC(=O)c2ccc(Cl)cc2)[nH]c1=O
inactive: RPMI-8226 leukemia 102% | OVCAR-8 ovarian 99.3% | OVCAR-5 ovarian 102% | OVCAR-4 ovarian 102% | SK-OV-3 ovarian 95.4% | IGROV1 ovarian 104% | OVCAR-3 ovarian 103% | HS 578T breast 97.6% | NCI/ADR-RES ovarian 97.2%

COc1cc2c(c(O)c1Cl)C(=O)c1c(O)cc(C[C@H](C)O)cc1[C@H]2[C@H]1c2cc(C[C@H](C)O)cc(O)c2C(=O)c2c1cc(OC)c(Cl)c2O
inactive: RPMI-8226 leukemia 14.1% | OVCAR-8 ovarian 12.8% | OVCAR-4 ovarian 12.7% | IGROV1 ovarian 10.4% | HS 578T breast 11% | NCI/ADR-RES ovarian 71.3%
active: OVCAR-5 ovarian 8.75% | SK-OV-3 ovarian 8.1% | OVCAR-3 ovarian -20.4%

CCN(c1ccccc1)S(=O)(=O)c1cc([N+](=O)[O-])ccc1Cl
inactive: RPMI-8226 leukemia 43.8% | OVCAR-8 ovarian 79.8% | OVCAR-5 ovarian 67.4% | OVCAR-4 ovarian 25.1% | SK-OV-3 ovarian 55.3% | IGROV1 ovarian 54% | OVCAR-3 ovarian 74.7% | HS 578T breast 82% | NCI/ADR-RES ovarian 42.2%

CCNc1nc2cc(Nc3ccnc4cc(Cl)ccc34)ccc2o1
inactive: RPMI-8226 leukemia 80.9% | OVCAR-8 ovarian 85.3% | OVCAR-5 ovarian 71.8% | OVCAR-4 ovarian 75.5% | SK-OV-3 ovarian 84.8% | IGROV1 ovarian 70.1% | OVCAR-3 ovarian 80.9% | HS 578T breast 84.5% | NCI/ADR-RES ovarian 52.3%

Cc1ncc(C(=O)Nc2ccc(CN3CCN(C)CC3)c(C(F)(F)F)c2)cc1C#Cc1cnc(N)cc1C#N
active: RPMI-8226 leukemia -7.94% | OVCAR-8 ovarian -66.4% | OVCAR-5 ovarian -94.1% | IGROV1 ovarian 5.92% | HS 578T breast -18.2% | NCI/ADR-RES ovarian -46.8%
inactive: OVCAR-4 ovarian 30.2% | SK-OV-3 ovarian 20.6% | OVCAR-3 ovarian 39.5%

COc1cc(/C=N/NC(=O)c2cnn3c2NC(c2ccccc2)C3)ccc1OCc1ccccc1 (centres undefined)
inactive: RPMI-8226 leukemia 43.7% | OVCAR-5 ovarian 33.2% | SK-OV-3 ovarian 18.9% | IGROV1 ovarian 12.2% | NCI/ADR-RES ovarian 35%
active: OVCAR-8 ovarian 2.7% | OVCAR-4 ovarian -21.9% | OVCAR-3 ovarian -63.4% | HS 578T breast -1.22%

CC(C)(C)[Si](C)(C)OC1[C@@H](O[Si](C)(C)C(C)(C)C)[C@@H](CNC(=O)NC(=O)CCl)O[C@H]1n1cnc2c(NC(=O)Nc3ccccc3)ncnc21 (some centres undefined)
inactive: RPMI-8226 leukemia 16.7% | NCI/ADR-RES ovarian 20.3%
active: OVCAR-8 ovarian 1.14% | OVCAR-5 ovarian 5.37% | OVCAR-4 ovarian -42.3% | SK-OV-3 ovarian -92.9% | IGROV1 ovarian -50.4% | OVCAR-3 ovarian -82.1% | HS 578T breast -4.28%

COc1cc(-c2csc(NC(=O)c3cc(F)cc(C(F)(F)F)c3)n2)cc(OC)c1OC
inactive: OVCAR-8 ovarian 37.7% | OVCAR-5 ovarian 82.7% | OVCAR-4 ovarian 58.7% | SK-OV-3 ovarian 54.3% | IGROV1 ovarian 43.8% | OVCAR-3 ovarian 12.2% | HS 578T breast 20% | NCI/ADR-RES ovarian 49.8%
active: RPMI-8226 leukemia -4.32%

COC1=CC(=O)c2ccccc2C1=O
inactive: RPMI-8226 leukemia 73% | OVCAR-8 ovarian 65.4% | OVCAR-5 ovarian 107% | OVCAR-4 ovarian 70.4% | SK-OV-3 ovarian 101% | IGROV1 ovarian 83.6% | OVCAR-3 ovarian 24.5% | HS 578T breast 100% | NCI/ADR-RES ovarian 60.8%

COc1ccc(C(=O)CC#N)cc1
inactive: RPMI-8226 leukemia 110% | OVCAR-8 ovarian 103% | OVCAR-5 ovarian 105% | OVCAR-4 ovarian 107% | SK-OV-3 ovarian 112% | IGROV1 ovarian 123% | OVCAR-3 ovarian 112% | HS 578T breast 110% | NCI/ADR-RES ovarian 111%

O=C(C[n+]1cccc2ccccc21)c1ccc(O)c(O)c1
inactive: RPMI-8226 leukemia 17.4% | OVCAR-8 ovarian 49.2% | OVCAR-5 ovarian 88% | OVCAR-4 ovarian 55.1% | SK-OV-3 ovarian 120% | IGROV1 ovarian 48.5% | OVCAR-3 ovarian 35.7% | HS 578T breast 90.6% | NCI/ADR-RES ovarian 75.4%

COc1cc2cc(Oc3cccc(NC(=O)Nc4cc(C(F)(F)F)cc(C(F)(F)F)c4)c3)c(C)nc2cc1OC
active: RPMI-8226 leukemia 1.15% | SK-OV-3 ovarian -1.05% | OVCAR-3 ovarian 1.71% | HS 578T breast -10.7% | NCI/ADR-RES ovarian 7.03%
inactive: OVCAR-8 ovarian 14.2% | OVCAR-5 ovarian 14.6% | OVCAR-4 ovarian 27.9% | IGROV1 ovarian 19.8%

C=C1C(=O)O[C@H]2[C@H]1CC/C(COC(=O)NCc1c[nH]c3ccc(F)cc13)=C\CC[C@@]1(C)O[C@@H]21
inactive: OVCAR-4 ovarian 11.9% | SK-OV-3 ovarian 93.7% | HS 578T breast 50% | NCI/ADR-RES ovarian 59.7%
active: RPMI-8226 leukemia -24.4% | OVCAR-8 ovarian 0.654% | OVCAR-5 ovarian -30.6% | IGROV1 ovarian -46.7% | OVCAR-3 ovarian -75.6%

Cc1ccc(/C=C(/C#N)n2nnc3cccc(F)c32)cc1
inactive: OVCAR-4 ovarian 23% | SK-OV-3 ovarian 27.8% | IGROV1 ovarian 17.6%
active: RPMI-8226 leukemia -4.51% | OVCAR-8 ovarian 8.47% | OVCAR-5 ovarian 0.132% | OVCAR-3 ovarian -53.2% | HS 578T breast -14.8% | NCI/ADR-RES ovarian -33.1%

Cc1c2cc[nH]c(=O)c2c(C)c2c1[nH]c1cc(OCCN3CCN(C)CC3)ccc12
active: RPMI-8226 leukemia -8.18% | OVCAR-8 ovarian 5.54% | OVCAR-4 ovarian -1.71% | SK-OV-3 ovarian -1.65%
inactive: OVCAR-5 ovarian 16.1% | IGROV1 ovarian 20.2% | OVCAR-3 ovarian 17.1% | HS 578T breast 15.1% | NCI/ADR-RES ovarian 23.2%

CCN1C(=O)N(CC)C2Nn3c(s/c(=C\c4ccc(OC)cc4)c3=O)=NC21 (centres undefined)
inactive: RPMI-8226 leukemia 69.8% | OVCAR-8 ovarian 67.3% | OVCAR-5 ovarian 83.9% | OVCAR-4 ovarian 63.7% | SK-OV-3 ovarian 62.7% | IGROV1 ovarian 54.8% | OVCAR-3 ovarian 19.2% | HS 578T breast 43.6% | NCI/ADR-RES ovarian 44.2%

COc1ccc(-c2cnc3c(-c4cccc5ncccc45)cnn3c2)cc1
inactive: RPMI-8226 leukemia 68.1% | OVCAR-8 ovarian 26.8% | OVCAR-5 ovarian 82.1% | SK-OV-3 ovarian 24.4% | IGROV1 ovarian 45.1% | HS 578T breast 25.4% | NCI/ADR-RES ovarian 45.4%
active: OVCAR-4 ovarian 6.3%

O=[N+]([O-])c1ccc(N=Nc2cc(S(=O)(=O)O)c3cccc(S(=O)(=O)O)c3c2O)cc1
inactive: RPMI-8226 leukemia 104% | OVCAR-8 ovarian 108% | OVCAR-5 ovarian 113% | OVCAR-4 ovarian 114% | SK-OV-3 ovarian 102% | IGROV1 ovarian 72.8% | OVCAR-3 ovarian 121% | HS 578T breast 130% | NCI/ADR-RES ovarian 104%

Cc1c(C)c([N+](=O)[O-])c(C)c([N+](=O)[O-])c1C
inactive: RPMI-8226 leukemia 102% | OVCAR-8 ovarian 104% | OVCAR-5 ovarian 104% | OVCAR-4 ovarian 99.5% | SK-OV-3 ovarian 114% | IGROV1 ovarian 104% | OVCAR-3 ovarian 109% | HS 578T breast 102% | NCI/ADR-RES ovarian 108%

Cc1nn(-c2ccccc2)c(Cl)c1/C=N\N=c1/sc2ccccc2n1C
inactive: RPMI-8226 leukemia 78.6% | OVCAR-8 ovarian 98.2% | OVCAR-5 ovarian 92.6% | OVCAR-4 ovarian 117% | SK-OV-3 ovarian 94.7% | IGROV1 ovarian 96.2% | OVCAR-3 ovarian 111% | HS 578T breast 104% | NCI/ADR-RES ovarian 104%

N#Cc1c(-c2ccccc2)nc2c(c(-c3ccccc3)nn2-c2ccccc2)c1-c1ccc(O)cc1
inactive: RPMI-8226 leukemia 12.9% | OVCAR-8 ovarian 56% | OVCAR-5 ovarian 81.2% | OVCAR-4 ovarian 72.2% | SK-OV-3 ovarian 71.1% | IGROV1 ovarian 72% | OVCAR-3 ovarian 54.2% | HS 578T breast 15.9% | NCI/ADR-RES ovarian 70.5%

Cc1cc(C(=O)/C=C/c2ccc[nH]2)ccc1-n1ccc(C(F)(F)F)n1
inactive: OVCAR-8 ovarian 85.6% | OVCAR-5 ovarian 95.8% | OVCAR-4 ovarian 74.7% | SK-OV-3 ovarian 129% | IGROV1 ovarian 92.3% | HS 578T breast 94.3% | NCI/ADR-RES ovarian 89.3%
active: RPMI-8226 leukemia -40.1% | OVCAR-3 ovarian 4.46%

Cc1ccc(C(=O)/C(=C\c2ccc([N+](=O)[O-])cc2)S(=O)Cc2ccc(Cl)cc2)cc1 (centres undefined)
active: RPMI-8226 leukemia -28.1% | IGROV1 ovarian 1.23%
inactive: OVCAR-8 ovarian 25.6% | OVCAR-5 ovarian 45.8% | OVCAR-4 ovarian 58.9% | SK-OV-3 ovarian 106% | OVCAR-3 ovarian 22.4% | HS 578T breast 36.9% | NCI/ADR-RES ovarian 30.5%

Cc1nc2sccn2c1-c1nc2sccn2c1/C=C1/C(=O)Nc2ccccc21
active: IGROV1 ovarian -15.5% | OVCAR-3 ovarian -30.9%
inactive: RPMI-8226 leukemia 20.1% | OVCAR-8 ovarian 52.1% | OVCAR-5 ovarian 41.8% | OVCAR-4 ovarian 63.6% | SK-OV-3 ovarian 31.2% | HS 578T breast 31.8% | NCI/ADR-RES ovarian 47.9%

C#Cc1cccc(NC(=O)Nc2cccc(NC(=O)CCl)c2)c1
active: RPMI-8226 leukemia 9.12% [8.25 µM] | OVCAR-8 ovarian -7.18% [8.25 µM] | OVCAR-4 ovarian -35.9% [8.25 µM] | IGROV1 ovarian -57% [8.25 µM] | OVCAR-3 ovarian -70.8% [8.25 µM] | NCI/ADR-RES ovarian -15.1% [8.25 µM]
inactive: OVCAR-5 ovarian 12.8% [8.25 µM] | SK-OV-3 ovarian 59% [8.25 µM] | HS 578T breast 29.6% [8.25 µM]

CC(C)(C)c1cc(C=O)cc(C(C)(C)C)c1O
inactive: RPMI-8226 leukemia 72.7% | OVCAR-8 ovarian 94.1% | OVCAR-5 ovarian 108% | OVCAR-4 ovarian 98.7% | SK-OV-3 ovarian 110% | IGROV1 ovarian 106% | OVCAR-3 ovarian 101% | NCI/ADR-RES ovarian 98.8%

COc1ccc(-c2nc(S(=O)(=O)c3ccccc3)c(S(=O)CC(=O)N3CCC(C)CC3)o2)cc1 (centres undefined)
inactive: OVCAR-8 ovarian 33.9% | OVCAR-5 ovarian 48% | OVCAR-4 ovarian 28.8% | SK-OV-3 ovarian 92.2% | IGROV1 ovarian 25.6% | HS 578T breast 77.7% | NCI/ADR-RES ovarian 59.7%
active: RPMI-8226 leukemia -14.6% | OVCAR-3 ovarian -42.6%

c1ccc(-c2c(-c3ccccc3)[n+](Cc3ccc4ccccc4c3)c(-c3cccc4ccccc34)n2Cc2ccc3ccccc3c2)cc1
active: RPMI-8226 leukemia -38.7% | OVCAR-8 ovarian -44.4% | OVCAR-5 ovarian -47.8% | OVCAR-4 ovarian -81% | SK-OV-3 ovarian -50.3% | IGROV1 ovarian -71.4% | OVCAR-3 ovarian -88% | HS 578T breast -26.9% | NCI/ADR-RES ovarian -18.9%

From PubChem BioAssay (NCI)
